Experiment [1] concerns Sodium/Iodide Symporter (NIS), SLC5A5 (gene 6528). Put plainly: CPHEA_Stoker_NIS_Inhibition_RAIU: CPHEA's Radioactive Iodide Uptake (RAIU) Assay for Sodium/Iodide Symporter (NIS) Inhibition, Stoker and Laws Labs (AID 2283841). Summed up: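 Iodide uptake through human NIS is measured in an engineered HEK293T line. Cells take up 125I (329pM final) for 2 hours at room temperature alongside chemicals at 0.001–100uM. Retained radioactivity is counted, and the signal is expressed against DMSO controls.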

Experiment [2] can be described thus: CPHEA_Stoker_NIS_Cytotoxicity: Cytotoxicity Assessment for CPHEA's Radioactive Iodide Uptake (RAIU) Assay for Sodium/Iodide Symporter (NIS) Inhibition, Stoker and Laws Labs (AID 2283897).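 On AC50: active means loss of ATP signal versus DMSO meaning cytotoxicity.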 Summed up: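 ATP luminescence (Cell Titer Glo) measured viability, with loss of signal normalized to DMSO controls. Cells: hNIS-HEK293T-EPA, seeded 40 hours prior. Dosing: 0.001–100uM, 2 hours, room temperature, uptake buffer pH 7.4.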

The test system of experiment [3] is zebrafish Estrogen Receptor (ER2b), gene 317733. Put plainly: ATG_zfER2b_XSP2: Attagene TRANS-FACTORIAL Multi-Species (XSP2) HepG2 Assay for zebrafish Estrogen Receptor (ER2b) (AID 2283823).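 Further: fitted upward as reporter gain over DMSO so potency reflects activation.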 In outline:
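Reporter transcripts quantified by RT-PCR, fluorescent labelling and capillary electrophoresis after 24 h dosing of transfected HepG2 expressing zebrafish ER2b-GAL4 fusion. Medium contained 3 nM 6-alpha-fluorotestosterone plus 1.5 nM norgestrel; DMSO baseline.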

Experiment [4] deals with Estrogen receptor (Homo sapiens) (UniProt P03372). The experiment is described as follows: ATG_hERa_XSP2: Attagene TRANS-FACTORIAL Multi-Species (XSP2) HepG2 Assay for human Estrogen Receptor (ERa) (AID 2283827). Summed up: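 Trans-activation of exogenous human ERa-Gal4 chimera read in HepG2 as reporter transcript after 24 h exposure; medium included 3 nM 6-alpha-fluorotestosterone and 1.5 nM norgestrel. Quantified by RT-PCR with capillary electrophoresis, positive-direction fitting against DMSO.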

Experiment [5] relates to frog Estrogen Receptor (ER2), gene 100174814. Put plainly: ATG_frER2_XSP2: Attagene TRANS-FACTORIAL Multi-Species (XSP2) HepG2 Assay for frog Estrogen Receptor (ER2) (AID 2283828). In outline:
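Induction of reporter mRNA, baseline set by DMSO, is the endpoint. The panel was run in transfected HepG2 cells over 24 h, with 3 nM 6-alpha-fluorotestosterone and 1.5 nM norgestrel present to stimulate androgen receptor.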

Experiment [6] deals with Peroxisome proliferator-activated receptor gamma (Homo sapiens) (UniProt P37231). Put plainly: ATG_hPPARg_XSP2: Attagene TRANS-FACTORIAL Multi-Species (XSP2) HepG2 Assay for human Peroxisome Proliferator-activated Receptor gamma (PPARg) (AID 2283829).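 Further: actives raise reporter mRNA above DMSO so AC50 reflects PPARg activation.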 In outline: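 HepG2 cells transiently transfected with GAL4-UAS reporter units driven by chimeric NR-Gal4 proteins; androgen receptor stimulated with 3 nM 6-alpha-fluorotestosterone and 1.5 nM norgestrel. After 24 h, reporter mRNA quantified by RT-PCR and capillary electrophoresis versus DMSO.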

For experiment [7], the target named is mouse Peroxisome Proliferator-activated Receptor gamma (PPARg), Pparg (gene 19016) (UniProt P37238). Put plainly: ATG_mPPARg_XSP2: Attagene TRANS-FACTORIAL Multi-Species (XSP2) HepG2 Assay for mouse Peroxisome Proliferator-activated Receptor gamma (PPARg) (AID 2283830).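 Further: hits are gains in reporter mRNA above DMSO so AC50 marks activation.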 Summed up: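 Multiplexed TRANS reporter readout: after 24 h chemical exposure of transfected HepG2 cells (with 3 nM 6-alpha-fluorotestosterone, 1.5 nM norgestrel present), RNA reverse-transcribed, amplified, 6-FAM-labelled and resolved by capillary electrophoresis; mouse PPARg-Gal4 induction scored against DMSO.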

The target of experiment [8] is Nuclear receptor subfamily 1 group I member 2 (Mus musculus) (UniProt O54915). The experiment is described as follows: ATG_mPXR_XSP2: Attagene TRANS-FACTORIAL Multi-Species (XSP1) HepG2 Assay for mouse Pregnane X Receptor (PXR) (AID 2283831). Summed up:
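HepG2 cells transiently transfected with GAL4-UAS reporter units expressing chimeric NR-Gal4 proteins; 24 h compound exposure. Reporter mRNA quantified by RT-PCR and capillary electrophoresis fluorescence; gain of signal fitted against DMSO.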

In experiment [9] the test system is zebrafish Peroxisome Proliferator-activated Receptor gamma (PPARg), gene 557037. Put plainly: ATG_zfPPARg_XSP2: Attagene TRANS-FACTORIAL Multi-Species (XSP2) HepG2 Assay for zebrafish Peroxisome Proliferator-activated Receptor gamma (PPARg) (AID 2283833).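 Further: actives increase reporter signal over DMSO so AC50 reflects activation.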 In outline: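 HepG2 cells transiently transfected with multiplexed GAL4-UAS reporter units expressing chimeric NR-Gal4 receptors, dosed 24 h. Reporter mRNA quantified by RT-PCR, fluorescent labelling, HpaI digestion and capillary electrophoresis; gain of signal fitted against DMSO.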

In experiment [10] the test system is turtle Thyroid Hormone Receptor, alpha (TRa), gene 101949057. Put plainly: ATG_trTRa_XSP2: Attagene TRANS-FACTORIAL Multi-Species (XSP1) HepG2 Assay for turtle Thyroid Hormone Receptor, alpha (TRa) (AID 2283834).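 Further: hits raise reporter mRNA over the DMSO baseline so AC50 marks activators.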 In outline: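 HepG2 cells transiently transfected with GAL4-UAS reporter units for chimeric turtle TRa-Gal4; mRNA measured 24 h after dosing by RT-PCR and capillary electrophoresis fluorescence, gain of signal fitted against DMSO.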

Experiment [11] can be described thus: ATG_M_61_XSP2: Attagene TRANS-FACTORIAL Multi-Species (XSP2) HepG2 Assay for M61 Transcription Factor (Internal Marker) (AID 2283835; active means hit-call score of the fitted dose curve at least 0.9, where 1 is the maximum; inactive means score below 0.9;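 further: reporter mRNA of an internal background marker read by RT-PCR and capillary electrophoresis; active means a rise in signal above the DMSO baseline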). In outline:
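Signal was mRNA induction detected as fluorescence after RT-PCR and capillary electrophoresis, analysed in the gain direction with DMSO as baseline. HepG2 cells transiently carrying reporter constructs received chemicals for 24 h.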

The target of experiment [12] is frog Thyroid hormone Receptor alpha (TRa), thra-a (gene 397942) (UniProt P15204). The experiment is described as follows: ATG_frTRa_XSP2: Attagene TRANS-FACTORIAL Multi-Species (XSP2) HepG2 Assay for frog Thyroid hormone Receptor alpha (TRa) (AID 2283839).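 Further: AC50 reflects induction of frog TRa-driven reporter mRNA above DMSO baseline.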 In outline:
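HepG2 transiently transfected with multiplexed GAL4-UAS reporters driven by frog TRa-Gal4 chimeras; 24 h chemical exposure. Reporter mRNA quantified by RT-PCR, FAM labelling, HpaI digestion and capillary electrophoresis; gain of signal versus DMSO.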

Experiment [13] can be described thus: CEETOX_H295R_11DCORT_noMTC: CeeTox H295R High-throughput Steroidogenesis Assay for 11-Deoxycortisol (11DCORT), maximum tolerated concentration (MTC) filtered results only (AID 2283911; active means hit-call score of the fitted dose curve at least 0.9, where 1 is the maximum; inactive means score below 0.9). The following applies: actives raise or lower the signal. Summed up:
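H295R cells were prestimulated 48 h with 10 uM forskolin, then exposed 48 h to chemical (0.1% DMSO final). 11-Deoxycortisol in the medium was measured by MTBE extraction and HPLC-MS/MS, with bidirectional fitting versus DMSO and no MTC filtering of concentrations.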

Experiment [14] in a line: CEETOX_H295R_OHPREG_noMTC: CeeTox H295R High-throughput Steroidogenesis Assay for OH-Pregnenolone (OHPREG), maximum tolerated concentration (MTC) filtered results only (AID 2283912; active means hit-call score of the fitted dose curve at least 0.9, where 1 is the maximum; inactive means score below 0.9). The following applies: actives raise or lower the signal. Summed up: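 Readout is HPLC-MS/MS quantification of 17alpha-hydroxypregnenolone released by forskolin-stimulated H295R cells over 48 h of chemical exposure, DMSO as baseline.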

Experiment [15] can be described thus: CEETOX_H295R_OHPROG_noMTC: CeeTox H295R High-throughput Steroidogenesis Assay for OH-Progesterone (OHPROG), maximum tolerated concentration (MTC) filtered results only (AID 2283914; active means hit-call score of the fitted dose curve at least 0.9, where 1 is the maximum; inactive means score below 0.9). The following applies: actives raise or lower the signal. In outline: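 Analysis uses all tested concentrations, without maximum-tolerated-concentration screening by MTT. H295R cells, forskolin-primed (10 uM, 48 h), receive chemical for 48 h; hormone in medium measured by HPLC-MS/MS, with bidirectional curve fitting against DMSO.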

Experiment [16] deals with zebrafish Thyroid Hormone Receptor alpha (TRa), thraa (gene 30670) (UniProt Q98867). Put plainly: ATG_zfTRa_XSP2: Attagene TRANS-FACTORIAL Multi-Species (XSP1) HepG2 Assay for zebrafish Thyroid Hormone Receptor alpha (TRa) (AID 2283832).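 Further: actives raise zebrafish TRa-Gal4 reporter transcript above DMSO baseline.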 In outline:
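Chimeric zebrafish TRa-Gal4 activity read in transfected human HepG2 as GAL4-UAS reporter transcripts, 24 h post-dose, via RT-PCR with labeled primer extension and capillary electrophoresis. Medium also carries 3 nM 6-alpha-fluorotestosterone and 1.5 nM norgestrel; DMSO baseline.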

The target of experiment [17] is zebrafish Thyroid Hormone Receptor beta (TRb), thrb (gene 30607) (UniProt Q9PVE4). Put plainly: ATG_zfTRb_XSP2: Attagene TRANS-FACTORIAL Multi-Species (XSP1) HepG2 Assay for zebrafish Thyroid Hormone Receptor beta (TRb) (AID 2283836). In outline:
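Reporter transcripts measured by RT-PCR, 6-FAM labelling, HpaI digestion and capillary electrophoresis after 24 h chemical exposure. Human HepG2 cells carry an exogenous zebrafish TRb-GAL4 chimera; medium included 3 nM 6-alpha-fluorotestosterone plus 1.5 nM norgestrel.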

The target of experiment [18] is human Thyroid hormone Receptor alpha (TRa), THRA (gene 7067) (UniProt P10827). The experiment is described as follows: ATG_hTRa_XSP2: Attagene TRANS-FACTORIAL Multi-Species (XSP2) HepG2 Assay for human Thyroid hormone Receptor alpha (TRa) (AID 2283838). In outline: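 Reporter transcripts were read by RT-PCR with fluorescent primer extension, HpaI digestion and capillary electrophoresis. These came from HepG2 cells carrying multiplexed TRa-Gal4 TRANS constructs, harvested 24 hours after dosing. The medium also held 6-alpha-fluorotestosterone (3 nM) and norgestrel (1.5 nM), and increases were fitted against DMSO.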

The target in experiment [19] is human Thyroid hormone Receptor beta (TRb), THRB (gene 7068) (UniProt P10828). Put plainly: ATG_hTRb_XSP2: Attagene TRANS-FACTORIAL Multi-Species (XSP2) HepG2 Assay for human Thyroid hormone Receptor beta (TRb) (AID 2283840).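 Further: actives raise reporter mRNA so potency reflects agonist-like gain of signal.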 In outline:
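HepG2 transiently transfected with a multi-species panel including a human TRb–Gal4 chimera driving Gal4-UAS reporters; medium contained 3 nM 6-alpha-fluorotestosterone and 1.5 nM norgestrel. 24 h dosing; RT-PCR/capillary electrophoresis readout; positive-direction fit vs DMSO.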

Here are results for 10 compounds from PubChem BioAssay (EPA / NIEHS).

Usually AC50 stands for the concentration at which the activity in the assay is half-maximal.

Records with an inconclusive call do not appear. Calls of active or inactive are those of the source. How the source made its calls, unless noted: active means hit-call score of the fitted dose curve at least 0.9, where 1 is the maximum; inconclusive means response in the unintended direction; inactive means score below 0.9.

Chain of Nuclear receptor subfamily 1 group I member 2 (Mus musculus) (O54915 whole entry, looked up, the tested form may be a part): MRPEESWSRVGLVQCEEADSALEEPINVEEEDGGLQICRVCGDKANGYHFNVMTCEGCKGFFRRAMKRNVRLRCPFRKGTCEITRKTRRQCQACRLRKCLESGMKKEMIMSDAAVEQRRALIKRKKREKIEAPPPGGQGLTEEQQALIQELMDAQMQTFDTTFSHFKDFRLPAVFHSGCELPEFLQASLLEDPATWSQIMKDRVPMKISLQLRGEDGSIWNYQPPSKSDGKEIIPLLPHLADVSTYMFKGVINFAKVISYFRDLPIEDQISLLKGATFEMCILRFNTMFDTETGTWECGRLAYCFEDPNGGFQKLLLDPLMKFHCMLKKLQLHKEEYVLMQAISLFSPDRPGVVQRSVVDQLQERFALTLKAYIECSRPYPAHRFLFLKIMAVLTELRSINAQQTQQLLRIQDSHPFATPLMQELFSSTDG
Chain of mouse Peroxisome Proliferator-activated Receptor gamma (PPARg), Pparg (gene 19016) (P37238 whole entry, looked up, the tested form may be a part): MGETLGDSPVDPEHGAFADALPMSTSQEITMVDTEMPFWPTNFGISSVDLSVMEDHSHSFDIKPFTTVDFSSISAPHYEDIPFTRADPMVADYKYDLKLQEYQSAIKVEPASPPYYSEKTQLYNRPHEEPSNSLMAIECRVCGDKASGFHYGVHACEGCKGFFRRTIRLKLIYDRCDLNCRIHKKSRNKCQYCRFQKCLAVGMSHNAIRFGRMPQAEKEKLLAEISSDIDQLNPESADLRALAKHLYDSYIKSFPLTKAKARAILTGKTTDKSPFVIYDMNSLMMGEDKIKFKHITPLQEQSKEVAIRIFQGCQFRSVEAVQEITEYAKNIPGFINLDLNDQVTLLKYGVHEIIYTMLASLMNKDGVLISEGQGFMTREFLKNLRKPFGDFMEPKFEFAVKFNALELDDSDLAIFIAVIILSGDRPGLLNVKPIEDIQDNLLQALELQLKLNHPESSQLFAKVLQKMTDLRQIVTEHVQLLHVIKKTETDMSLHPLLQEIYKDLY
Chain of Peroxisome proliferator-activated receptor gamma (Homo sapiens) (P37231 whole entry, looked up, the tested form may be a part): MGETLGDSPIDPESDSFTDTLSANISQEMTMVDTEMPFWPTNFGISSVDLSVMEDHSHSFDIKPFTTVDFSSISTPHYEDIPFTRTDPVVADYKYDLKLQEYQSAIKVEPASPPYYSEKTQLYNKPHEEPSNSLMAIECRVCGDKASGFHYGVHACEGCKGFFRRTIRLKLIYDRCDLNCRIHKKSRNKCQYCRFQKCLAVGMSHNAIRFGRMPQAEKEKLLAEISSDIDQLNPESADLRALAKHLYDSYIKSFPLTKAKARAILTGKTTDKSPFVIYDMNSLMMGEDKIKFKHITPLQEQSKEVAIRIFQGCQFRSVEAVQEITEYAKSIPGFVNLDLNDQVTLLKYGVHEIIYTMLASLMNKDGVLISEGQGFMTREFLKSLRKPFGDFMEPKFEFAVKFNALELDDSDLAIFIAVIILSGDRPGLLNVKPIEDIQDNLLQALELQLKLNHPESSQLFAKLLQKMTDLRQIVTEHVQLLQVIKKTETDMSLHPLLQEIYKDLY
Chain of frog Thyroid hormone Receptor alpha (TRa), thra-a (gene 397942) (P15204 whole entry, looked up, the tested form may be a part): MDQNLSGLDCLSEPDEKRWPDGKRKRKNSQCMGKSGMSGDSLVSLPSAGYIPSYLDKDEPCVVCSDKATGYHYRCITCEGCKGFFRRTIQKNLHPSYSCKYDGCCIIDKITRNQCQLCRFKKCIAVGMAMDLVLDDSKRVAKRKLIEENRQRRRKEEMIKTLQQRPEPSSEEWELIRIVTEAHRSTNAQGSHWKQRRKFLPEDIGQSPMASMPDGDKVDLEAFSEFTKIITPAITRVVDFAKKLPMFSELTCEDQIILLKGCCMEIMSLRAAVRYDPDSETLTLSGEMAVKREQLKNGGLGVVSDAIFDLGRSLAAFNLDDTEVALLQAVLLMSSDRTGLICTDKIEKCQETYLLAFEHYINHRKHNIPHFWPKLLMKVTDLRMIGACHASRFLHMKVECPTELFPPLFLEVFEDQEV
Chain of Estrogen receptor (Homo sapiens) (P03372 whole entry, looked up, the tested form may be a part): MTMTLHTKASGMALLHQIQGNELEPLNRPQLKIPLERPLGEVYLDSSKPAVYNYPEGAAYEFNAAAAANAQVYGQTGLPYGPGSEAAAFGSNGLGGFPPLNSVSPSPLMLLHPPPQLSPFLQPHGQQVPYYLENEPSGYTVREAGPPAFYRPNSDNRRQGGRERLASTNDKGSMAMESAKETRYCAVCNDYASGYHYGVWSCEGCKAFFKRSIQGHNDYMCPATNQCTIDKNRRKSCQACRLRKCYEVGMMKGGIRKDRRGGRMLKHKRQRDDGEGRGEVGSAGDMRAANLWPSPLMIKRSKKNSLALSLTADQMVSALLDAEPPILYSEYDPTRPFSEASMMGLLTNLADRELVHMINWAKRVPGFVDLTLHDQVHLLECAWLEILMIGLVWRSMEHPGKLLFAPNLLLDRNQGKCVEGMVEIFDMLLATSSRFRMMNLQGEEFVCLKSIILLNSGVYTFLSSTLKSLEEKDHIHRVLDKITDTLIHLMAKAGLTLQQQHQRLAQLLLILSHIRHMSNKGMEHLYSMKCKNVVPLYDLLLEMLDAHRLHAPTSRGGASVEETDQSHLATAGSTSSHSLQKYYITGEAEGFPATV
Chain of human Thyroid hormone Receptor beta (TRb), THRB (gene 7068) (P10828 whole entry, looked up, the tested form may be a part): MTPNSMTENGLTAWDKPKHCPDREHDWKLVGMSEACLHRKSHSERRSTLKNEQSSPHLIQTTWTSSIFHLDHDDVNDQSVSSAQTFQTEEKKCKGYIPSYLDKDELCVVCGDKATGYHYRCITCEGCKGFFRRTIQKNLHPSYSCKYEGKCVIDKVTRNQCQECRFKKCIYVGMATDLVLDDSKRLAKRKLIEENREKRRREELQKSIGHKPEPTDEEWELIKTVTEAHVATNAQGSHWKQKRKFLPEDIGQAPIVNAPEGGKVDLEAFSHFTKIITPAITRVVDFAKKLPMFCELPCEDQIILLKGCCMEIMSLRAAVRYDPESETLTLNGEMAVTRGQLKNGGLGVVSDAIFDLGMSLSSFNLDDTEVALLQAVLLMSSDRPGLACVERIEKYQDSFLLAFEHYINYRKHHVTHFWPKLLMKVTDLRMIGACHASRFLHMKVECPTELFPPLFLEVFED
Chain of zebrafish Thyroid Hormone Receptor beta (TRb), thrb (gene 30607) (Q9PVE4 whole entry, looked up, the tested form may be a part): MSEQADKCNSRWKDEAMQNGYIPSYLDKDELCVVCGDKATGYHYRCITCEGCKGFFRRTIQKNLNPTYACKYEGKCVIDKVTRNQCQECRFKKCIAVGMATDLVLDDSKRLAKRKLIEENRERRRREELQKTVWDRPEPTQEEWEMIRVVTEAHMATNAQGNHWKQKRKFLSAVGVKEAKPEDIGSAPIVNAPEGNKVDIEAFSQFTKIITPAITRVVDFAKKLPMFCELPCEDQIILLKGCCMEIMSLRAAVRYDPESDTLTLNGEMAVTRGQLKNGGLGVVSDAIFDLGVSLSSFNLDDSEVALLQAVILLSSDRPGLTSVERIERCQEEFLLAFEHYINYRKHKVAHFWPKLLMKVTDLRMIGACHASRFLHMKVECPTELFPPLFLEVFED
Chain of human Thyroid hormone Receptor alpha (TRa), THRA (gene 7067) (P10827 whole entry, looked up, the tested form may be a part): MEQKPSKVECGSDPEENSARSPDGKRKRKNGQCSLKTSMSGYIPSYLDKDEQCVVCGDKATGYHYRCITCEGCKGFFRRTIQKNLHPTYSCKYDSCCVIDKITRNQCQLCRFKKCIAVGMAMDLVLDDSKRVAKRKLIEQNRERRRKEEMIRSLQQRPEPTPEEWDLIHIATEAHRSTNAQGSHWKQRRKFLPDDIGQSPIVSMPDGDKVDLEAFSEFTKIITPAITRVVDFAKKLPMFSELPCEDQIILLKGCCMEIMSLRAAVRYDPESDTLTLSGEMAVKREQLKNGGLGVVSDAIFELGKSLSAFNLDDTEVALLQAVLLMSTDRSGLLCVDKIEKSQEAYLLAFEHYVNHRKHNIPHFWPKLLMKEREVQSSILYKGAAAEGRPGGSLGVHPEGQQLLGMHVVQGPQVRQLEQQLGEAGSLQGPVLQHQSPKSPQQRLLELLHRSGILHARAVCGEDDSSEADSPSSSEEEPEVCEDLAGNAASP
Chain of zebrafish Thyroid Hormone Receptor alpha (TRa), thraa (gene 30670) (Q98867 whole entry, looked up, the tested form may be a part): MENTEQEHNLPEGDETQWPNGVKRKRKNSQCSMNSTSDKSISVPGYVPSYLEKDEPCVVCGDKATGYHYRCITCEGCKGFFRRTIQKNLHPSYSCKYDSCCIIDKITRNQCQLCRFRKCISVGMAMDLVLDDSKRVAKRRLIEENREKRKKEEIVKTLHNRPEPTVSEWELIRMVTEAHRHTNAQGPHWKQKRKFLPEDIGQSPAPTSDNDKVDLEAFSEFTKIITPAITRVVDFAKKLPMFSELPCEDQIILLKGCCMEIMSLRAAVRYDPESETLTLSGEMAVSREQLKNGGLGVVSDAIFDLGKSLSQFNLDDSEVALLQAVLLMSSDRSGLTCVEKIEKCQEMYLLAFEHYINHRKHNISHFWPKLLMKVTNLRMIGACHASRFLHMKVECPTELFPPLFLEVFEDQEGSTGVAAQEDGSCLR

On to `Cn1cc[nH]c1=S`, for which the result in [1] and in experiment [2] was inactive.

`CCCCCCCCCCCCCCCCOS(=O)(=O)O`: in experiment [2], the outcome was inactive.

As to `C=CCc1cc(S(=O)(=O)c2ccc(O)c(CC=C)c2)ccc1O`, the AC50 was 17.4 µM (active) in experiment [3]; 2.71 µM (active) in [4]; 5.26 µM (active) in experiment [6]; 19.2 µM (active) in experiment [7]; 1.72 µM (active) in experiment [12]; 38.9 µM (active) in experiment [1]. Further, the AC50 in experiment [2] is 36.8 µM (active). Also, the result in experiment [5], in experiment [8], in [9], in [10] and in [11] was inactive.

For `COc1cc(C(C)C)c2c(c1)S(=O)(=O)N(COc1cc(=O)n3cccc(OCCN4CCCCC4)c3n1)C2=O`, the outcome in experiment [1] and in experiment [2] was inactive.

On to `NC(=O)N1c2ccccc2C=Cc2ccccc21`, for which the outcome in experiment [1] and in experiment [2] was inactive.

For `CC(C)c1nnc2ccc(-c3ocnc3-c3cc(F)ccc3F)cn12`, the outcome in [1] and in experiment [2] was inactive.

Regarding `CCCCN1C(=O)[C@@H]([C@H](O)C2CCCCC2)NC(=O)C12CCN(Cc1ccc(Oc3ccc(C(=O)O)cc3)cc1)CC2`, in [2], the result was inactive.

Turning to `O=S(=O)(O)c1ccc(N=Nc2c(O)ccc3cc(S(=O)(=O)O)ccc23)cc1`, the outcome in experiment [13], in experiment [14] and in [15] was inactive.

For `CCCCOC(=O)c1ccccc1`, the outcome in experiment [1] and in [2] was inactive.

Turning to `CCN(CC)C(=S)SSC(=S)N(CC)CC`, the compound was classed as inactive in experiment [3], in [16], in [9], in experiment [10], in experiment [11] and in [17]. The compound was classed as inactive in [18], in experiment [19], in experiment [1] and in experiment [2]. For the same compound, the half-maximal activity concentration (AC50) in experiment [6] is 34.9 µM (active); in experiment [7], 42.9 µM (active); in [8] it was 5.57 µM (active).
